Measured values reported in PubChem BioAssay (NCI).
This is part of a sample that, as a whole, favours compounds with a hit. Of some 83,000 tested, about 20% had one in any assay.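 For each line, cells grew in 96-well plates with the test compound present at a single concentration for 48 hours.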 Unmarked numbers belong to inactive results. The source made the active and inactive calls. Rule for the calls: active = growth percent below 10; inactive = the rest.

Experiments:
Assay in all cases: NCI-60 one-dose screen, 48 h (100 = growth as untreated, 0 = no growth, -100 = all killed)
Settings in all cases: 10 µM unless noted
NCI-H23 lung = system: NCI-H23 lung
NCI-H226 lung = system: NCI-H226 lung
NCI-H322M lung = system: NCI-H322M lung
HOP-62 NSCLC = system: HOP-62 NSCLC
NCI-H460 lung = system: NCI-H460 lung
HOP-92 NSCLC = system: HOP-92 NSCLC
NCI-H522 lung = system: NCI-H522 lung
A549/ATCC NSCLC = system: A549/ATCC NSCLC
786-0 renal = system: 786-0 renal
COLO 205 colon = system: COLO 205 colon
DU-145 prostate = system: DU-145 prostate
K-562 leukemia = system: K-562 leukemia
MALME-3M melanoma = system: MALME-3M melanoma
MDA-MB-231 breast = system: MDA-MB-231 breast
RXF 393 renal = system: RXF 393 renal
SF-268 CNS = system: SF-268 CNS
SF-295 CNS = system: SF-295 CNS
SF-539 CNS = system: SF-539 CNS
UACC-257 melanoma = system: UACC-257 melanoma
M14 melanoma = system: M14 melanoma

Clc1ccc(-c2nc3ccc(-c4nnc(SCc5ccccc5)o4)cc3[nH]2)cc1
growth (NCI-H23 lung): 18.3%
growth (NCI-H226 lung): 40.3%
growth (NCI-H322M lung): 27.6%
growth (HOP-62 NSCLC): 9.18% (active)
growth (NCI-H460 lung): 41.4%
growth (HOP-92 NSCLC): 48%
growth (NCI-H522 lung): 10.3%
growth (A549/ATCC NSCLC): 34.9%
growth (786-0 renal): 24.6%
growth (COLO 205 colon): 55.3%
growth (DU-145 prostate): 54.9%
growth (K-562 leukemia): 36.7%
growth (MALME-3M melanoma): 29.4%
growth (MDA-MB-231 breast): -11.9% (active)
growth (RXF 393 renal): -4.87% (active)
growth (SF-268 CNS): 60%
growth (SF-295 CNS): -73.4% (active)
growth (SF-539 CNS): -28% (active)
growth (UACC-257 melanoma): 62.2%
growth (M14 melanoma): 67.9%

N#Cc1cc(-c2ccc3ncnc(N4CCc5cc(F)c(Cl)cc54)c3c2)cnc1N
growth (NCI-H23 lung): 50.2%
growth (NCI-H226 lung): 59.1%
growth (NCI-H322M lung): 38.4%
growth (HOP-62 NSCLC): 77.5%
growth (NCI-H460 lung): 5.5% (active)
growth (HOP-92 NSCLC): 1.74% (active)
growth (NCI-H522 lung): 46%
growth (A549/ATCC NSCLC): 42%
growth (786-0 renal): 22.1%
growth (COLO 205 colon): 12.2%
growth (DU-145 prostate): 8.95% (active)
growth (K-562 leukemia): 37.8%
growth (MALME-3M melanoma): 50.6%
growth (MDA-MB-231 breast): 28.7%
growth (RXF 393 renal): 17.9%
growth (SF-268 CNS): 46.5%
growth (SF-295 CNS): 40.1%
growth (SF-539 CNS): 35.6%
growth (UACC-257 melanoma): 90.2%
growth (M14 melanoma): 36.8%

C[C@H]1[C@@H](CC(=O)N[C@@H](Cc2coc3ccccc23)B(O)O)O[C@@H]2OC3(C)CC[C@H]4[C@H](C)CC[C@@H]1[C@@]24O3
growth (NCI-H23 lung): 18.6%
growth (NCI-H226 lung): -15.5% (active)
growth (NCI-H322M lung): 74.9%
growth (HOP-62 NSCLC): 6.31% (active)
growth (NCI-H460 lung): 17%
growth (HOP-92 NSCLC): 23.2%
growth (NCI-H522 lung): -50% (active)
growth (A549/ATCC NSCLC): 31.6%
growth (786-0 renal): 17.1%
growth (COLO 205 colon): 23%
growth (DU-145 prostate): 45%
growth (K-562 leukemia): 14.8%
growth (MALME-3M melanoma): -41.6% (active)
growth (MDA-MB-231 breast): -68.3% (active)
growth (RXF 393 renal): -59% (active)
growth (SF-268 CNS): 17.5%
growth (SF-295 CNS): -65.7% (active)
growth (SF-539 CNS): -91.6% (active)
growth (UACC-257 melanoma): -45.3% (active)
growth (M14 melanoma): -33.7% (active)

COc1cc(/C=N/NC(=O)c2ccc(OCc3nc4ccc(C)cc4[nH]3)cc2)cc(OC)c1OC
growth (NCI-H23 lung): 22.3%
growth (NCI-H226 lung): 43%
growth (NCI-H322M lung): 66.2%
growth (HOP-62 NSCLC): 62.5%
growth (NCI-H460 lung): 33.6%
growth (HOP-92 NSCLC): 96.5%
growth (NCI-H522 lung): 28.1%
growth (A549/ATCC NSCLC): 28.4%
growth (786-0 renal): 41.2%
growth (COLO 205 colon): 8.02% (active)
growth (DU-145 prostate): 62.2%
growth (K-562 leukemia): 17.7%
growth (MALME-3M melanoma): 4.8% (active)
growth (MDA-MB-231 breast): 87.8%
growth (RXF 393 renal): 39.6%
growth (SF-268 CNS): 78.7%
growth (SF-295 CNS): 40.4%
growth (SF-539 CNS): 49.2%
growth (UACC-257 melanoma): 11.3%
growth (M14 melanoma): 33%

CCOC(=O)c1ccc(NC(=S)NC(=O)c2cccc(NC(=O)c3ccc(C)cc3)c2)cc1
growth (NCI-H23 lung): 66.8%
growth (NCI-H226 lung): 32.2%
growth (NCI-H322M lung): 74.7%
growth (HOP-62 NSCLC): 40.4%
growth (NCI-H460 lung): 75.9%
growth (HOP-92 NSCLC): 36.4%
growth (NCI-H522 lung): 50.6%
growth (A549/ATCC NSCLC): 48.2%
growth (786-0 renal): 81.2%
growth (COLO 205 colon): 77.9%
growth (DU-145 prostate): 105%
growth (K-562 leukemia): 76.3%
growth (MALME-3M melanoma): 71.9%
growth (MDA-MB-231 breast): 39.1%
growth (RXF 393 renal): 66.9%
growth (SF-268 CNS): 102%
growth (SF-295 CNS): 90.9%
growth (SF-539 CNS): 44.9%
growth (UACC-257 melanoma): 78.6%
growth (M14 melanoma): 80.7%

COc1c(B(O)O)cc(F)cc1-c1nc2c(F)cc3[nH]ncc3c2c2c1CCCC2
growth (NCI-H23 lung): 5.45% (active)
growth (NCI-H226 lung): 4.1% (active)
growth (NCI-H322M lung): 12.6%
growth (HOP-62 NSCLC): 16.8%
growth (NCI-H460 lung): 2.44% (active)
growth (HOP-92 NSCLC): 17.2%
growth (NCI-H522 lung): 5.36% (active)
growth (A549/ATCC NSCLC): 2.51% (active)
growth (786-0 renal): 29.2%
growth (COLO 205 colon): -16% (active)
growth (DU-145 prostate): 14.6%
growth (K-562 leukemia): 38.8%
growth (MALME-3M melanoma): 50.9%
growth (MDA-MB-231 breast): 3.96% (active)
growth (RXF 393 renal): -45.4% (active)
growth (SF-268 CNS): 30.3%
growth (SF-295 CNS): 15.2%
growth (SF-539 CNS): -44% (active)
growth (UACC-257 melanoma): 40%
growth (M14 melanoma): 38.2%

C#CCCCNCCNc1ccnc2cc(Cl)ccc12
growth (NCI-H23 lung): 72.7%
growth (NCI-H226 lung): 70.7%
growth (NCI-H322M lung): 92%
growth (HOP-62 NSCLC): 79.1%
growth (NCI-H460 lung): 83.2%
growth (HOP-92 NSCLC): 53.4%
growth (NCI-H522 lung): 41.1%
growth (A549/ATCC NSCLC): 84.3%
growth (786-0 renal): 58.8%
growth (COLO 205 colon): 10.7%
growth (DU-145 prostate): 74.5%
growth (K-562 leukemia): 19.9%
growth (MALME-3M melanoma): 88.8%
growth (MDA-MB-231 breast): 66.3%
growth (RXF 393 renal): 36.2%
growth (SF-268 CNS): 87.7%
growth (SF-295 CNS): 48.2%
growth (SF-539 CNS): -13.9% (active)
growth (UACC-257 melanoma): 0.503% (active)
growth (M14 melanoma): 61.3%

COc1ccc(C(=O)c2cc(C(C)=O)c3c(C)cc(C)cn23)cc1
growth (NCI-H23 lung): 47.7%
growth (NCI-H226 lung): 44.4%
growth (NCI-H322M lung): 76.8%
growth (HOP-62 NSCLC): 34.5%
growth (NCI-H460 lung): 45.4%
growth (HOP-92 NSCLC): 46.8%
growth (NCI-H522 lung): 2.3% (active)
growth (A549/ATCC NSCLC): 45.3%
growth (786-0 renal): 45.4%
growth (COLO 205 colon): 92.7%
growth (DU-145 prostate): 66.9%
growth (K-562 leukemia): 86.4%
growth (MALME-3M melanoma): 72.1%
growth (MDA-MB-231 breast): 75.3%
growth (RXF 393 renal): 8.06% (active)
growth (SF-268 CNS): 23.5%
growth (SF-295 CNS): 31%
growth (SF-539 CNS): 23.8%
growth (UACC-257 melanoma): 79.2%
growth (M14 melanoma): 84.9%
